Entries with a potency or affinity are not part of this list. The source made the active and inactive calls.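 The calls were made as follows: active = fitted half-maximal dose no more than twice the top valid tested dose, for compounds that lower signal; inconclusive = fit invalid, or curve flat with activity between -70 and -30; inactive = potency past limit, curve flat within ±30, or signal increasing.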
Target: NAD-dependent protein deacylase sirtuin-5, mitochondrial (Homo sapiens) (UniProt Q9NXA8)
Sequence (Q9NXA8 whole entry, looked up): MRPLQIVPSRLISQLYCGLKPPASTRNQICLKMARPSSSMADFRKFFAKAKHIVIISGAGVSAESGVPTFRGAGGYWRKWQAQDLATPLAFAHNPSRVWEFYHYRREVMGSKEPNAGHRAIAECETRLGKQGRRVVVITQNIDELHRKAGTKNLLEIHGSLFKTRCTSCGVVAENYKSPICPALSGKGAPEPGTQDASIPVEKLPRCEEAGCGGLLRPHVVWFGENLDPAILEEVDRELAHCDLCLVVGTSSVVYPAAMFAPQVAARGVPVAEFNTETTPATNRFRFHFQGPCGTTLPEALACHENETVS
Assay: blockers of sirtuin-5 peptide desuccinylation – biochemical, fluorescence imaging, cherry-pick, set 6, dose response (AID 720597);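 also: lower AMC signal can also come from blocking the trypsin step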
Details: Purified SirT5, succinyl-peptide-AMC/trypsin fluorescence; series mostly up to 15 µM

| Structure (SMILES) | outcome |
| --- | --- |
| CN(C)C(=O)c1cccc(-c2ccc([C@H]3[C@H](CO)N4CCCCN(S(C)(=O)=O)C[C@@H]34)cc2)c1 | inactive |
| CN(C)C(=O)c1cccc(-c2ccc([C@@H]3[C@@H](CO)N4CCCCN(S(C)(=O)=O)C[C@H]34)cc2)c1 | inactive |
| O=C(C[C@H]1CC[C@H]2[C@@H](COC[C@@H](O)CN2S(=O)(=O)c2ccccc2)O1)Nc1ccc(-c2ccccc2)cc1 | inactive |
| C[C@H]1CN([C@@H](C)CO)S(=O)(=O)c2ccc(/C=C/c3ccccc3)cc2O[C@@H]1CN(C)C(=O)Nc1ccc(F)cc1 | inactive |
| C[C@H]1CN([C@@H](C)CO)S(=O)(=O)c2ccc(C#CC3CC3)cc2O[C@@H]1CN(C)C(=O)Cc1ccncc1 | inactive |
| Cc1ccc(S(=O)(=O)N(C)C[C@H]2OCCCC[C@H](C)Oc3ccc(NS(=O)(=O)c4ccccc4)cc3C(=O)N([C@@H](C)CO)C[C@@H]2C)cc1 | inactive |
| COc1ccc(S(=O)(=O)N(C)C[C@H]2Oc3cc(C#CC4CC4)ccc3S(=O)(=O)N([C@@H](C)CO)C[C@H]2C)cc1 | inactive |
| C[C@H](CO)N1C[C@H](C)[C@H](CN(C)S(=O)(=O)c2ccc(F)cc2)Oc2c(NC(=O)c3nc4ccccc4s3)cccc2C1=O | inactive |
| COc1ccc(S(=O)(=O)Nc2ccc3c(c2)C(=O)N([C@H](C)CO)C[C@@H](C)[C@H](CN(C)Cc2ccc(C(F)(F)F)cc2)OCCCC[C@@H](C)O3)cc1 | inactive |
| COc1ccc(S(=O)(=O)N(C)C[C@@H]2OCCCC[C@H](C)Oc3ccc(NS(=O)(=O)c4ccc(F)cc4)cc3C(=O)N([C@H](C)CO)C[C@H]2C)cc1 | inactive |
